This is a sample that favours compounds with a hit; in the whole collection about 11% have one here.
AmpC detergent: inhibitors of E. coli AmpC beta-lactamase with detergent; AmpC hydrolysis of nitrocefin, absorbance 480 nm, 0.01% Triton; Potency, µM (top dose mostly 114 µM), inactives show top-dose activity change, negative = inhibition, actives largely listed as inhibitors; actives 0.041% (n = 370,000); AID 485294;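 further: 0% = no-compound wells and -100% = no-enzyme wells; nearly all actives have a fitted effect of over 25% in size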
Target sequence (P00811 whole entry, looked up): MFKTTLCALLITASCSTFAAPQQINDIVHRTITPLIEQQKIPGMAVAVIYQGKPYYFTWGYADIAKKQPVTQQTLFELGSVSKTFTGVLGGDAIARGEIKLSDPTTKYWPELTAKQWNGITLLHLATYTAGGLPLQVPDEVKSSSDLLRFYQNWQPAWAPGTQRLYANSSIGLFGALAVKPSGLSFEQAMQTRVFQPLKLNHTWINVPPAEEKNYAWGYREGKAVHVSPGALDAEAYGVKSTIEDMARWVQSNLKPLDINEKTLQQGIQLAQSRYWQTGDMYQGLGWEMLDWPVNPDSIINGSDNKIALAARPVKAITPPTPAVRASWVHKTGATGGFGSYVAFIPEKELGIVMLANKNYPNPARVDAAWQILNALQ
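AmpC (5.3 nM in the dispensed reagent) in 20 mM phosphate pH 7.0 with 0.01% (detergent screen) or 0.0001% Triton X-100 was preincubated with compounds for 15 min at room temperature. Nitrocefin was then added from an 800 uM solution, and hydrolysis was followed at 480 nm.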
AMA1-RON2 inh: inhibitors of Plasmodium falciparum AMA1-RON2 interaction. AlphaScreen AMA1-biotinylated RON2 peptide binding. Potency, µM (highest dose often 58.2 µM), for inactives: at the top dose activity change, negative = inhibition, most hits filed as inhibitors. actives 0.2% (n = 360,000);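 further: 0% = vehicle wells and -100% = peptide control; nearly all actives have a fitted effect of over 45% in size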
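AMA1 (3D7) with his tag at 25 nM final met compounds first, then biotinylated RON2 peptide at 25 nM; detection used donor plus acceptor beads, 10 µg/mL apiece, read by AlphaScreen after 30 min at room temperature.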
Pf growth 96h: P. falciparum growth inhibition at 96 hours | Potency, µM (top dose mostly 28.7 µM), for inactives: top-dose activity change, negative = inhibition, most hits filed as inhibitors | actives 6.9% (n = 320,000) | P. falciparum luciferase reporter growth, 96 h
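Luminescence readout: decreased luciferase signal marks inhibited growth of reporter-expressing P. falciparum in infected red cells (2% hematocrit, 0.05% parasitemia final), exposed to compound two generations (96 h, 37 C, 5% CO2).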
Pf growth 48h: P. falciparum growth inhibition at 48 hours (one generation). P. falciparum luciferase growth in erythrocytes, 48 h. Potency, µM (top dose mostly 28.7 µM), for inactives: top-dose activity change, negative = inhibition, actives largely listed as inhibitors. actives 5.9% (n = 310,000). AID 504832
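Firefly luciferase activity from engineered P. falciparum reports growth; inhibitors lower the luminescent signal. Cultures contained 2% hematocrit erythrocytes at 0.1% final parasitemia.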
HCV inhibitor: inhibitors of hepatitis C virus infection. Huh7.5.1 HCVcc-Cre infection, luciferase reporter, 44 h. Potency, µM (top dose mostly 41.8 µM), inactives show at the top dose activity change, negative = inhibition, hits mostly inhibitors. actives 3.4% (n = 340,000). AID 651820
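Cells (1,000/well) were plated 4 h before compound, then infected with HCVcc-Cre virus (~0.5 moi). After 44 h further culture, infection was read as luciferase luminescence following a 15 min substrate incubation at room temperature.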
AmpC no deterg: blocks E. coli AmpC beta-lactamase in detergent-free assay; AmpC nitrocefin hydrolysis, absorbance 480 nm, 0.0001% Triton; Potency, µM (highest dose often 57.1 µM), for the others: at the highest dose activity change, negative = inhibition, hits mostly inhibitors; P00811; actives 0.52% (n = 330,000);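 further: plate controls were no compound for no effect and no enzyme for full effect; nearly all actives have a fitted effect of over 20% in size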
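AmpC (5.3 nM in the dispensed reagent) in 20 mM phosphate pH 7.0 with 0.01% (detergent screen) or 0.0001% Triton X-100 was preincubated with compounds for 15 min at room temperature. Nitrocefin was then added from an 800 uM solution, and hydrolysis was followed at 480 nm.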
Starred values were filed as active, the others as inactive; ? = inconclusive; · = no result shown; [ ] = remark or other dose. The call rests on the fitted dose curve; in most records, active means well fitted curve in the direction sought with a large enough effect; inconclusive means small, poorly fitted or top-dose-only effect, or another doubt; inactive means no such curve, though single readings can be large; an effect the other way counts as inactive or inconclusive. Unless noted, on the % scale 0 is the no-effect control and ±100 the full control effect; potency means the concentration at half of the fitted maximal effect.

SMILES | AmpC detergent | AMA1-RON2 inh | Pf growth 96h | Pf growth 48h | HCV inhibitor | AmpC no deterg
O=C1Nc2ccccc2CCC1Sc1nnc(-c2ccc(Cl)cc2)s1 (configuration not stated) | -8.5% | -12.7% | ? | 13.1µM* | ? | -31.3%
CCOc1ccc(NCc2cccn2-c2nnc(N3CCC(C(=O)NCc4ccccc4Cl)CC3)s2)cc1 | 22.8% | · | · | · | · | ·
CCC(=O)O[C@]1(C(=O)CCl)[C@@H](C)C[C@H]2[C@@H]3CCC4=CC(=O)C=C[C@]4(C)[C@@]3(F)[C@@H](O)C[C@@]21C | ? | 1.2% | 4.15µM* | 4.65µM* | -4.0%[8.37 µM] | 4.2%
CCc1ccc(Cn2nnc(C(=O)Nc3ccc(OC)cc3OC)c2N)cc1 | ? | 12.2% | 7.38µM* | · | -0.1% | -8.1%
CCCCCn1c(N)c(-c2nc3ccccc3s2)c2c([N+](=O)[O-])nn(CC)c(=O)c21 | -3.7% | -9.8% | 5.4% | · | 11.2µM* | -6.4%
Cc1ccc(C(=O)N/C(=C\c2ccc(-c3ccccc3[N+](=O)[O-])o2)C(=O)NCCCN(C)C)cc1 | -6.6% | 18.9% | 5.22µM* | 2.62µM* | -17.7% | 62.4%
COc1cc2nc(CN3CCN(C(c4ccccc4)c4ccccc4)CC3)[nH]c(=O)c2cc1OC | -6.4% | · | ? | ? | · | -13.1%
CC1=C(C(=O)N2CCN(c3cccc(C)c3C)CC2)C2(CCCCC2)OC1=O | 20.7% | · | · | · | · | ·
COc1cccc(/C(O)=C/c2nc3ccc(C(=O)NCCc4ccc(Cl)cc4)cc3[nH]c2=O)c1 | -1.3% | 7.3% | 85.3% | 10.2% | 8.0% | -24.3%
COc1ccc(C)cc1Nc1n[n+](-c2ccccc2)c(-c2c(OC)ccc3ccccc23)s1 | -4.1% | ? | ? | 3.7µM* | 31.6µM* | 14.1%
COc1cccc(NC(=S)N(CCCN2CCOCC2)C(C)c2cc3cccc(OC)c3o2)c1 (configuration not stated) | 8.3% | -2.5% | 2.08µM* | ? | -5.7% | 190.4%
CCOc1ccc2c(c1)sc1nc(=O)n(-c3ccc(Cl)c(Cl)c3)c(=O)n12 | 10.0% | · | · | · | · | ·
COc1ccccc1N1CCN(C(=O)c2nc(SC)ncc2Cl)CC1 | -3.0% | · | · | · | · | ·
CCOC(=O)C1CCCN(C2=NC(=O)/C(=C/c3ccc(O)c(OCC)c3)S2)C1 (configuration not stated) | -9.9% | -1.3% | 13.4% | ? | -28.5% | -2.6%
CC(C)c1nn2c(=O)cc(COC(=O)c3ccccc3NC(=O)c3cccs3)nc2s1 | 9.0% | · | · | · | · | ·
CNCCCc1ccccc1 | -1.6% | 3.1% | 162.0% | 14.5% | 5.8% | -17.1%
Cc1ccc(N(C)C(=O)c2cnn(-c3ccccc3)c2C)c(C)c1 | -15.5% | 2.0% | 5.22µM* | 5.22µM* | -26.4% | 24.1%
CN(C1=C(NC(=O)c2ccc(Cl)cc2)C(=O)c2ccccc2C1=O)c1ccccc1 | -0.9% | 10µM* | ? | 1.85µM* | ? | -17.7%
CCCc1ccc(OCc2nc(-c3ccc(NC(=O)c4cccs4)cc3)no2)cc1 | -4.8% | -2.8% | ? | 1.85µM* | 7.6% | -24.0%
COc1cc(CN2CCN(C(c3ccccc3)c3ccccc3)CC2)cc(OC)c1OC | -2.5% | -21.2% | 4.65µM* | ? | -15.0% | 182.9%
COc1ccc(/C=N/n2c(N)c(S(=O)(=O)c3cccs3)c3nc4ccccc4nc32)cc1OC | -3.5% | 12.2% | · | 2.94µM* | 9.7% | -20.5%
O=C(O)c1ccc(COc2ccc3ccccc3c2/C=C2/NC(=O)N(Cc3ccc(F)cc3)C2=O)cc1 | -11.5% | 0.1% | 31.8% | 8.28µM* | 22.8% | -28.1%
CC(C)(C)OC(=O)N1CCC(c2c(C(=O)NCc3ccc4c(c3)OCO4)cnn2-c2ccccc2Cl)CC1 | 21.0% | · | · | · | · | ·
OC1CC2CCC(C1)N2CCCN1c2ccccc2Sc2ccc(Cl)cc21 (configuration not stated) | · | -22.4% | · | · | ? | ·
CCOC(=O)N1CCN(C(=O)Cc2ccc(-n3c(=O)[nH]c4ccccc4c3=O)cc2)CC1 | 1.1% | -3.3% | 9.28µM* | -14.9% | 19.2% | -2.1%
SMILES | AmpC detergent | AMA1-RON2 inh | Pf growth 96h | Pf growth 48h | HCV inhibitor | AmpC no deterg
Cc1cc(C)cc(OC(C)C(=O)Nc2nonc2-c2ccc(Br)cc2)c1 (configuration not stated) | 25.2% | · | · | · | · | ·
Cc1cccc(-c2nc(CSCC(=O)N3CCN(c4ccccn4)CC3)c(C)o2)c1 | -13.6% | -11.8% | 371.1% | 32.0% | 11.2µM* | 155.8%
CS(=O)(=O)N(CC(=O)NCc1ccccn1)c1ccc2c(c1)OCCO2 | -0.1% | 49.4% | 4.15µM* | 14.6% | 16.8% | -9.2%
Cc1ccccc1C(=O)N1CCC(C(=O)OCc2nc(N)nc(Nc3ccccc3)n2)CC1 | ? | 2.3% | 13.1µM* | ? | 11.9% | 16.2%
CN(C)c1ccc(C(=O)/C=C/c2ccccc2)cc1 | 0.3% | -14.1% | 354.2% | 367.1% | -10.4% | -24.9%
CC(C)(C)N(NC(=O)Nc1ccc(Cl)c(Cl)c1)C(=O)c1ccccc1 | -1.0% | -0.2% | ? | 11.7µM* | ? | -50.5%
Cc1[nH]n2c(=O)cc(-c3ccc(Cl)cc3)nc2c1-c1ccccc1 | 1.2% | · | · | · | · | ·
CCOc1ccc(CCNC(=O)c2sc3nc4n(c(=O)c3c2C)CCCC4)cc1 | 19.9% | · | · | · | · | ·
CC(C)(C)c1ccc(S(=O)(=O)NCc2ccc3c(c2)CCN3C(=O)c2ccccc2)cc1 | -3.3% | · | · | · | · | ·
COc1ccc(C(=O)C[n+]2cccc3cc(OC)ccc32)cc1 | -8.7% | -5.2% | ? | 9.28µM* | ? | -0.4%
CCOC(=O)c1ccccc1NC(=O)CSc1nc2ncccc2[nH]1 | 12.8% | · | · | · | · | ·
COc1ccccc1N1CCN(C(c2cc3ccc(C)cc3[nH]c2=O)c2nnnn2C2CCCC2)CC1 (configuration not stated) | ? | 7.0% | -18.7% | 1.85µM* | -5.9% | 16.5%
C[C@@H](N)C(=O)O | · | · | 19.1% | 16.9µM* | · | ·
CCCCCCCCNc1ncnc2ccccc12 | -5.4% | 49.0% | 5.22µM* | · | 0.794µM* | -17.0%
CCC(Sc1nc2nccnc2c(=O)n1Cc1ccccc1Cl)C(=O)NC1CCCCC1 (configuration not stated) | 13.1% | · | · | · | · | ·
COc1ccc(C2N(c3ccc(Cl)cc3)N=C(C(C)=O)N(C)N2C(C)=O)cc1 (configuration not stated) | 4.6% | -25.3% | ? | ? | ? | 31.0%
Cc1cc(C)c(C)c(S(=O)(=O)NCc2ccc(C(=O)N3CCOCC3)cc2)c1C | 6.6% | -2.7% | 42.7% | 8.28µM* | 5.2% | 143.1%

Compound activity from PubChem BioAssay.
